Results from PubChem BioAssay.
“And” between values parts separate entries of the source, which are not always exact repeats. Equal values may be shown once. The source holds several records for some structures; these can differ, active in one and inactive in another. The source made the active and inactive calls.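 Rule for the calls, unless noted: active = inhibition at or above 50% relative to wild type and mutant plate controls; inactive = inhibition below 50%.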

What was measured:
[1] = inhibitors of TNFa-induced NFkB p65 translocation, primary screen, imaging, HUVEC, MLSMR starter and 10KST1 sets (AID 438;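 active = inhibition above 20% together with a positive visual image hit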;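 note: compound added about 3h40 before a 20 min TNFalpha stimulation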;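 for inhibition: signal is the nuclear over cytoplasmic p65 intensity ratio per well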); conditions: HUVEC TNFa-induced p65 nuclear translocation; cell count: measured here: nuclei count (cytotoxicity indicator), at 2.08 µM; inhibition: at 2 µM, stronger effect = higher value, 0% TNFa-plus-vehicle, 100% no-TNFa wells
[2] = reduction of polyQ htt aggregates in cells – imaging, exon1htt(103Q)mCFP cells, high-content imaging, primary screen (AID 483;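 active = visual image review flags a hit and inhibition of aggregation exceeds 20%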;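 note: compound exposure lasted 3 days before fixation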;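 for nuclei count: percent of the per-plate median nuclei count of sample wells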); conditions: exon1htt(103Q)mCFP cell line, aggregate imaging, at 2 µM; inhibition of aggregation: stronger effect = higher value; nuclei count: measured here: cell count, toxicity
[3] = endothelial E-selectin expression blockers – imaging, HUVEC, immunofluorescence, MLSMR starter and 10KST1 sets, primary screen (AID 487;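 active = visually confirmed hit in the image check and inhibition above 20%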;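 for inhibition: signal is fraction of cell area covered by stained E-selectin grains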;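 for nuclei count: 100% = median nuclei count of all wells on the same plate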); conditions: HUVEC TNFalpha-induced E-selectin immunofluorescence imaging, at 2 µM; inhibition: stronger effect = higher value; nuclei count: measured here: cell number, toxicity
[4] = Primary imaging screen for DUSP6 inhibitors that restore phospho-Erk in transfected HeLa cells, chemical complementation (AID 609;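 active = compounds giving at least 50% inhibition in the cell-based MKP-3 phosphatase rescue imaging test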;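 for inhibition: phospho-Erk level distribution per well compared with pooled transfected vehicle control wells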); conditions: HeLa MKP-3 transfected, phospho-Erk imaging KS statistic, at 10 µM, cells stimulated with TPA for 15 min
[5] = target: Dual specificity protein phosphatase 6 (Homo sapiens) (UniProt Q16828); experiment: as above; conditions: HeLa MKP-3 transfected, phospho-Erk imaging KS statistic; at 10 µM; stronger effect = higher value; cells stimulated with TPA for 15 min
[6] = target: Voltage-gated potassium channel subunit beta-2 (Rattus norvegicus) (UniProt P62483); experiment: inhibitors of rat Kvbeta2 reductase activity – biochemical, NADPH fluorescence, primary screen (AID 622;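 active = fluorescence slope higher than the sample average by over 3 SD, cut at about -0.22 in these data, passing the limit was not always enough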;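 note: slope of raw intensity against log time taken from 70 to 1610 s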); conditions: recombinant KvBeta, 4-cyanobenzaldehyde reduction, at 10 µM, stronger effect = higher value
[7] = target: Voltage-gated potassium channel subunit beta-2 (Rattus norvegicus) (UniProt P62483); experiment: enhancers of rat Kvbeta2 NADPH turnover – biochemical, NADPH fluorescence, primary screen (AID 623;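 active = NADPH fluorescence slope more negative than the mean of all samples by about 3 SD, 99.7% confidence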;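 note: fluorescence intensity change per second fitted from 20 to 320 s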); conditions: Recombinant KvBeta, NADPH fluorescence decrease slope, 10 min; at 10 µM; stronger effect = lower value
[8] = target: Alpha-2C adrenergic receptor (Homo sapiens) (UniProt P18825); experiment: compounds altering alpha2C-coupled GIRK flux – cell-based, HEK293 alpha2C/GIRK1/2, thallium flux, primary screen (AID 624;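 active = fluorescence slope after compound addition differing from the mean of all screened samples at 99.7% confidence, in either direction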;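 note: slope of fluorescence ratio to pre-addition baseline per second over 15 to 24 s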); conditions: thallium flux BTC fluorescence, at 10 µM, actives lie on both sides
[9] = inhibitors of larval lipid processing in zebrafish, primary screen, whole organism, PED6 fluorescence, gall bladder and intestine (AID 686;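 active = a full or partial loss of lipid-probe fluorescence in the fish gall bladder, intestine or both, judged by eye; inactive = no fluorescence loss, or compound toxic to the fish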;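 note: larvae 5 to 7 days old with five fish per well; signal comes from phospholipase A2 cleavage of quenched PED6 carried via bile; overnight exposure to compound and PED6 before scoring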); conditions: Zebrafish larvae PED6 lipid processing, fluorescence scoring; screened at 20 µM (by protocol)
[10] = loss of swimming-algae plug formation – whole organism, Chlamydomonas reinhardtii, WT vs cilia-less mutant, absorbance, 96-well, primary screen (AID 463189); conditions: Chlamydomonas reinhardtii gravitaxis, OD600 absorbance, 2 days; at 10 µM; stronger effect = higher value;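 note: 0% = wild type cc124 cells in DMSO and 100% = ciliumless bld1 mutant cells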
[11] = blockers of RIG-like receptor reporter activation – cell-based, Sendai virus stimulus, luciferase, 10K MLSCN set, TLR/RLR signaling modifier project, primary screen (AID 602276;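 active = inhibition at or above 50% at 10 µM; inactive = inhibition below 50%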;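 note: firefly luciferase from ISG56 promoter only with Renilla not read in this screen; 0% = Sendai virus plus DMSO and 100% = medium plus DMSO without virus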); conditions: HEK293 RL24 IRF3 luciferase reporter, at 10 µM, stronger effect = higher value
[12] = TLR3 IRF3 reporter activation blockers – cell-based, poly I:C stimulus, luciferase, 10K MLSCN set, primary screen (AID 602277;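 active = inhibition of the reporter signal at or above 50%; inactive = inhibition below 50%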); conditions: HEK293-TLR3 RL24 IRF3 luciferase reporter, at 10 µM, stronger effect = higher value
[13] = measured here: cell density z-score
[14] = measured here: nuclear c-Myc green intensity z-score
[15] = measured here: nuclear pErk red intensity z-score, stronger effect = higher value

Chain of Alpha-2C adrenergic receptor (Homo sapiens) (P18825 whole entry, looked up): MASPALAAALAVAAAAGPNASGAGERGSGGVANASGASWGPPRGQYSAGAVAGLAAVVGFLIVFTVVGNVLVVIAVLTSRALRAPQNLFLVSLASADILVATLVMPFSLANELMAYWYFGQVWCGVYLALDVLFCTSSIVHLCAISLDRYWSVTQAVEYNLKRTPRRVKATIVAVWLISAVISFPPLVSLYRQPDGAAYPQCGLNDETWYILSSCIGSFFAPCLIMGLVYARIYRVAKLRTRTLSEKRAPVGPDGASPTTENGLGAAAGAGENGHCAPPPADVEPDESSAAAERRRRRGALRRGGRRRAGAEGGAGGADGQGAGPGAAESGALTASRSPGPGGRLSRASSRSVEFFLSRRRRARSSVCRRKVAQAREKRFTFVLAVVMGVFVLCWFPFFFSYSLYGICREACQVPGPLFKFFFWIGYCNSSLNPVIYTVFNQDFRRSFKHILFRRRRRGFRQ
Chain of Voltage-gated potassium channel subunit beta-2 (Rattus norvegicus) (P62483 whole entry, looked up): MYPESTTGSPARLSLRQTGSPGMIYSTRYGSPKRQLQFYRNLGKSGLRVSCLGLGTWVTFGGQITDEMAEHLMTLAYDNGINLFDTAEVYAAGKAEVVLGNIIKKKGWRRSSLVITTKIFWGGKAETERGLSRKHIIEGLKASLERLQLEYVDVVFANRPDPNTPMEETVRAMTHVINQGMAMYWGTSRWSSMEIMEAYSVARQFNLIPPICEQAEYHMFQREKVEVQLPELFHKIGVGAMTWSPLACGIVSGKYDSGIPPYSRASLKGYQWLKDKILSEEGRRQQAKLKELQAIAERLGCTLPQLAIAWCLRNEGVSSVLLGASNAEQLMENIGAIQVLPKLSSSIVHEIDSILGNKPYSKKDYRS
Chain of Dual specificity protein phosphatase 6 (Homo sapiens) (Q16828 whole entry, looked up): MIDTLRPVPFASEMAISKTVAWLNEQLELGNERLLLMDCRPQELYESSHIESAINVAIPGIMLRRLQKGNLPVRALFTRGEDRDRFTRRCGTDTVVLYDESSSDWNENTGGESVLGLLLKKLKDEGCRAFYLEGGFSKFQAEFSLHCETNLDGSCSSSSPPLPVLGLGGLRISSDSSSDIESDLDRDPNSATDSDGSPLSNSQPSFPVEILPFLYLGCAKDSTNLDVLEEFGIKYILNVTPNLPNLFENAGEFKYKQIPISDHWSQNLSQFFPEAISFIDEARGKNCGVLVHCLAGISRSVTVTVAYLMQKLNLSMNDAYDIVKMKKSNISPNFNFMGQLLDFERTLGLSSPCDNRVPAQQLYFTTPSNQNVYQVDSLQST

Row | Structure (SMILES) | cell count [1] | inhibition [1] | inhibition of aggregation [2] | nuclei count [2] | inhibition [3] | nuclei count [3] | z-score [4, 13] | z-score [4, 14] | z-score [4, 15] | inhibition [5] | fluorescence slope [6] | NADPH fluorescence slope [7] | slope [8] | outcome [9] | inhibition [10] | inhibition [11] | inhibition [12]
1 | COc1cccc(-c2nnc3sc(-c4ccc(C)cc4)nn23)c1 | 634 | 3.3% (inactive) | 11.6% (inactive) | 77.9% | -24.2% (inactive) | 121% | -0.746 | -0.965 | 1.01 | -4.27% (inactive) | -0.414 (inactive) | -0.000137 (inactive) | 0.00537 (inactive) | inactive | 5.03% (inactive) | 2.84% (inactive) | 34.9% (inactive)
2 | CN(C)CCOc1ccccc1Cc1ccccc1 | 539 | 5.9% (inactive) | -17.6% (inactive) | 92.7% | -66.7% (inactive) | 118% | -0.59 | 1.74 | -0.949 | 10.2% (inactive) | -0.506 (inactive) | 2.6e-05 (inactive) | 0.00455 (inactive) | inactive | 147% (active) | 17.7% (inactive) | 43% (inactive)
3 | O=C(O)c1cc2cc(F)ccc2[nH]1 | 552 | -0.9% (inactive) | -5.1% (inactive) | 95.6% | -14.2% (inactive) | 107% | 2.14 | -1.93 | -0.0855 | -5.24% (inactive) | -0.457 (inactive) | -3.2e-05 (inactive) | 0.00488 (inactive) | inactive | -3.42% (inactive) and -23.2% (inactive) | 12.4% (inactive) | 46.1% (inactive)
4 | CCOC(=O)c1c(C)n(C)c2ccc(OC)c(NC(=O)CCN3CCSCC3)c12 | 476 | 3% (inactive) | 5.7% (inactive) | 112% | -134% (inactive) | 114% | -2.21 | 0.452 | 0.641 | -9.66% (inactive) | -0.464 (inactive) | -6.9e-05 (inactive) | 0.00572 (inactive) | inactive | 4.14% (inactive) | 24.4% (inactive) | 28.3% (inactive)
5 | OC(CCCN1CCC(O)(c2ccc(Cl)cc2)CC1)c1ccc(F)cc1 (stereo not drawn) | 686 | -2.4% (inactive) | -13.4% (inactive) | 116% | -82.7% (inactive) | 118% | 1.1 | 0.439 | -0.848 | 14.6% (inactive) | -0.468 (inactive) | -6.6e-05 (inactive) | 0.00402 (inactive) | inactive | 20.5% (inactive) | 12.8% (inactive) | 40.2% (inactive)
6 | Cc1nc2sccn2c(=O)c1CCN1CCC(=C(c2ccc(F)cc2)c2ccc(F)cc2)CC1 | 597 | -5.2% (inactive) | 4% (inactive) | 104% | -80.7% (inactive) | 112% | 0.864 | 0.124 | -0.385 | 27.9% (inactive) | -0.459 (inactive) | -4.2e-05 (inactive) | 0.0045 (inactive) | inactive; toxic | 29.2% (inactive) and 168% (active) | 12% (inactive) | -6.25% (inactive)
7 | CN(C)CCC=C1c2ccccc2CCc2ccccc21 | 541 | -3.1% (inactive) | 2.1% (inactive) | 107% | -17.7% (inactive) | 126% | 0.892 | -0.494 | 0.732 | -0.493% (inactive) | -0.449 (inactive) | -6.5e-05 (inactive) | 0.00605 (inactive) | inactive | 6.87% (inactive) and 12.5% (inactive) | -9.05% (inactive) | 51% (active)
8 | COc1ccc(Cn2c(CCCO)nc3ccccc32)cc1OC | 577 | -7.7% (inactive) | -17% (inactive) | 105% | -84% (inactive) | 122% | -0.981 | 1.12 | 1.14 | -5.89% (inactive) | -0.412 (inactive) | -4.3e-05 (inactive) | 0.0064 (inactive) | inactive | 2.72% (inactive) | 13.3% (inactive) | 22.4% (inactive)
9 | Cc1nc(/N=C(\N)Nc2ccccc2)nc2ccccc12 | 304 | 2.5% (inactive) | -14% (inactive) | 103% | -112% (inactive) | 110% | 0.361 | 0.688 | 0.354 | -0.624% (inactive) | -0.38 (inactive) | 2.3e-05 (inactive) | 0.0057 (inactive) | inactive | 7.3% (inactive) | -6.34% (inactive) | -21.7% (inactive)
10 | CCC(c1c(C)n(C)n(-c2ccccc2)c1=O)c1c(C)n(C)n(-c2ccccc2)c1=O | 550 | -4.3% (inactive) | 27.5% (inactive) | 89.2% | -51.3% (inactive) | 125% | -0.849 | -0.188 | -0.348 | 3.66% (inactive) | -0.488 (inactive) | -0.000154 (inactive) | 0.00494 (inactive) | inactive | 5% (inactive) | 17.6% (inactive) | 17.1% (inactive)
11 | CCCCOc1cc(C(=O)NCCN(CC)CC)c2ccccc2n1 | 511 and 578 | -5.3% (inactive) and -4.6% (inactive) | 9.3% (inactive) and -1.1% (inactive) | 92.4% and 92.8% | 13% (inactive) and -47.1% (inactive) | 125% and 129% | -0.0512 and 0.242 | 1.21 and -0.093 | 0.116 and 1.52 | 11.3% (inactive) and -6.41% (inactive) | -0.452 (inactive) and -0.465 (inactive) | -7.4e-05 (inactive) and -5.9e-05 (inactive) | 0.00498 (inactive) and 0.00574 (inactive) | inactive | 1.51% (inactive) and 12.2% (inactive) | 4.17% (inactive) and 5.36% (inactive) | 54.6% (active) and 61.4% (active)
12 | CC1(C)CC(=O)C2=C(C1)N(CC1CCCO1)C(=O)C2(O)C(F)(F)F (stereo not drawn) | 503 | 6.9% (inactive) | -2.8% (inactive) | 108% | -123% (inactive) | 123% | -0.368 | 0.41 | -0.669 | 1.75% (inactive) | -0.492 (inactive) | -1.2e-05 (inactive) | 0.00532 (inactive) | inactive | 29.7% (inactive) | -0.648% (inactive) | 98% (active)
13 | O=C(NCc1ccco1)c1cnn2c(C(F)(F)F)cc(-c3ccco3)nc12 | 480 | -4.4% (inactive) | -12.5% (inactive) | 95.1% | -34.8% (inactive) | 118% | -0.634 | 0.493 | -1.31 | 11.3% (inactive) | -0.421 (inactive) | -6.2e-05 (inactive) | 0.00539 (inactive) | inactive | -15.7% (inactive) | 16% (inactive) | 24.8% (inactive)
14 | CCN(CC)CCOC(=O)C(c1ccccc1)c1ccccc1 | 533 | -8.8% (inactive) | 19.8% (inactive) | 104% | -7.9% (inactive) | 122% | -0.21 | -0.778 | -0.535 | 7.39% (inactive) | -0.478 (inactive) | -3.2e-05 (inactive) | 0.00418 (inactive) | inactive | -5.27% (inactive) | 9.86% (inactive) | 40.1% (inactive)
15 | Cc1csc(NC(=O)CSc2nsc(SCC(=O)Nc3nc(C)cs3)c2C#N)n1 | 655 | -10.4% (inactive) | 12.2% (inactive) | 105% | -15.8% (inactive) | 141% | -1.33 | 0.375 | -0.579 | 6.51% (inactive) | -0.37 (inactive) | -3.7e-05 (inactive) | 0.00462 (inactive) | inactive | 2.21% (inactive) | -8.75% (inactive) | -83.6% (inactive)
16 | O=C(O)c1ccccc1Nc1cccc(C(F)(F)F)c1 | 626 | 3.3% (inactive) | -7.4% (inactive) | 99.3% | -44.4% (inactive) | 131% | 0.0659 | 0.639 | -1.06 | 23.4% (inactive) | -0.455 (inactive) | -3.9e-05 (inactive) | 0.00472 (inactive) | inactive | -7.16% (inactive) | 5.42% (inactive) | 28.4% (inactive)
17 | CC(C)Sc1nc(N2CCCC2)c2c(c1C#N)CC(C)(C)OC2 | 547 | -6.2% (inactive) | 15.4% (inactive) | 73.8% | -59.4% (inactive) | 126% | 1.33 | -1.33 | -0.539 | 24.4% (inactive) | -0.386 (inactive) | 4.7e-06 (inactive) | 0.00612 (inactive) | inactive | 48.4% (inactive) | 14% (inactive) | 18.1% (inactive)
18 | CCCCCCCC(=O)OCC(=O)[C@@]1(O)CC[C@H]2[C@@H]3CCC4=CC(=O)CC[C@]4(C)[C@H]3[C@@H](O)C[C@@]21C | 531 | -8.2% (inactive) | -25.1% (inactive) | 92.7% | 3.4% (inactive) | 107% | -0.552 | -1.25 | -0.122 | -8.38% (inactive) | -0.503 (inactive) | -5.1e-05 (inactive) | 0.0075 (inactive) | inactive | -10.8% (inactive) | 15.2% (inactive) | 49.5% (inactive)
19 | CN1CCN(/C=N/c2sc3c(c2C#N)CCCCC3)CC1 | 536 | -4.8% (inactive) | 2.6% (inactive) | 116% | -74.7% (inactive) | 108% | -3.34 | 0.909 | 1.9 | -4.27% (inactive) | -0.42 (inactive) | -6e-06 (inactive) | 0.00496 (inactive) | inactive | 135% (active) | -35.3% (inactive) | -83.9% (inactive)
